Compound activity: PubChem BioAssay, Johns Hopkins Ion Channel Center
KCNQ2 inh – rat KCNQ2 potassium channel inhibitors, primary screen, cell-based, CHO-K1, FluxOR thallium flux, B-score; Potassium voltage-gated channel subfamily KQT member 2 (Rattus norvegicus), O88943; 20 min; hits give low values; B-score at 10 µM; actives 1.1% (n = 310,000); AID 2156, 2009;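 active = fluorescence ratio B-score at most minus 3 library SDs, with starting brightness B-score within 2 library SDs, cut at about -5.5 in these data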
Target sequence (O88943 whole entry, looked up): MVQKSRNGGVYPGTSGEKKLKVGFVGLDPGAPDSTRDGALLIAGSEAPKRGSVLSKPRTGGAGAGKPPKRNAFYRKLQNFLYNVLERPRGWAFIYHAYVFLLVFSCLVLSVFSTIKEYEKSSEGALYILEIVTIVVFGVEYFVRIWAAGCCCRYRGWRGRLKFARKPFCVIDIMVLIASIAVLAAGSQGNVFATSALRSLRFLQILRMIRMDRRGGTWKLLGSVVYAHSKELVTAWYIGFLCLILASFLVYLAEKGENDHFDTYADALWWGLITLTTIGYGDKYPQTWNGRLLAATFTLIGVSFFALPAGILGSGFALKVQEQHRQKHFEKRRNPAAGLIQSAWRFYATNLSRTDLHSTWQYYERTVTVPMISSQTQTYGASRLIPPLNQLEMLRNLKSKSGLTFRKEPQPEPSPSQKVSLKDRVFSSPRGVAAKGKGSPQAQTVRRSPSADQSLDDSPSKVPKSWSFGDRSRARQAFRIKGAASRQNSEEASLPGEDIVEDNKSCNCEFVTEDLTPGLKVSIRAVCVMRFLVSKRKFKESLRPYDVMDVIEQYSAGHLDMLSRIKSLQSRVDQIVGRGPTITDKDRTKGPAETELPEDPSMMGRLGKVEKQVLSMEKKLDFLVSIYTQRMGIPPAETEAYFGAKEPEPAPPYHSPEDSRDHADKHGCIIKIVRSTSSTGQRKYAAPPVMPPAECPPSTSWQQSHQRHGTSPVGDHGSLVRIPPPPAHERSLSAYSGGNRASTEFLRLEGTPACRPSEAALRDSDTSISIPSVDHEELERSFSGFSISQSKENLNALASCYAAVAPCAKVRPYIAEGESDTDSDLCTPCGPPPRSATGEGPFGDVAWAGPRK
KCNQ2 enhance – potentiators of rat KCNQ2 potassium channel; CHO-K1 KCNQ2, FluxOR thallium flux fluorescence; hits give high values; B-score at 10 µM; actives 0.54% (n = 310,000); AID 2239, 2010;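 active = fluorescence ratio B-score at least 3 SD of library B-scores, with initial fluorescence B-score within 3 of them, cut at about 5.3 in these data; same plate scores as AID 2156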;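 also: B-score of peak minus minimum over baseline fluorescence ratio after K+ and Tl+ stimulus; positive B-score means potentiation of KCNQ2 with more thallium influx and brighter signal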
Kir21 confirm – mouse Kir2.1 channel blockers, retest, confirmation, cell-based, FluxOR thallium flux, duplicate; shares compounds with KCNQ2 enhance; actives 41% (n = 2,300); Tl flux remaining, % of negative control (hits give low values), % at 10 µM; AID 2032, 2009; Kir2.1-expressing cells, FluxOR thallium flux fluorescence; hits give low values;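 active = Primary-screen hit whose thallium flux fell at least 3 control SD below untreated wells in both duplicates, with normal baseline fluorescence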;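 also: 0% = blank wells without stimulus and 100% = stimulated no-compound controls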
HEK293 ctr – alters thallium flux in parental HEK293 cells, Kir2.1 counter-screen; shares compounds with KCNQ2 enhance; FluxOR thallium flux fluorescence; 0% = unstimulated blank wells; FluxOR signal as % of negative control (100 = no effect), % at 10 µM; actives 19% (n = 2,300); AID 2105;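 active = dye signal at least 3 control SD above or below untreated wells in both duplicates, raw fluorescence within 3, either direction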;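 also: percent is based on the flux ratio of peak minus minimum fluorescence over baseline F0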
CHO-K1 Tl ctr – nonspecific thallium flux increase in parental CHO-K1, confirmation, counter-screen for KCNQ2 potentiator project, cell-based, FluxOR thallium flux, duplicate. actives 43% (n = 1,200). parental CHO-K1 cells, FluxOR thallium flux fluorescence; zero = vehicle mean+3SD, 100% = vehicle-minus-blank window. shares compounds with KCNQ2 enhance. activity increase over 3SD of controls, % at 10 µM;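 active = signal rise of at least 3 SD above the untreated control mean, in both duplicate wells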;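 also: counter screen of KCNQ2 potentiator hits so any rise reflects channel-independent effects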
KCNQ1 sel pot – human KCNQ1 channel potentiation off-target, confirmation, selectivity assay for KCNQ2 potentiator project, cell-based, CHO, FluxOR thallium flux; AID 2283, 2010; shares compounds with KCNQ2 enhance; activation over 3SD threshold, % at 10 µM; CHO KCNQ1 stable, FluxOR thallium flux fluorescence; beyond 3SD, as % of vehicle-control signal; actives 28% (n = 1,200);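 active = fluorescence ratio rise of at least 3 SD of vehicle wells above their mean, in both replicate wells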;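 also: 0% = vehicle mean plus 3 SD and 100% = vehicle minus unstimulated blank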
KCNQ2 pot confirm – rat KCNQ2 channel potentiators, confirmation, cell-based, CHO, FluxOR thallium flux, duplicate; actives 68% (n = 1,200); CHO-KCNQ2 cells, FluxOR thallium flux fluorescence; shares compounds with KCNQ2 enhance; potentiation, less the hit threshold, % at 10 µM;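 active = fluorescence ratio rising 3 SD or more over the vehicle control mean in both replicates, plus primary screen hit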;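 also: peak minus minimum thallium fluorescence divided by baseline after K/Tl stimulus; 0% = vehicle mean plus 3 SD and 100% = vehicle minus unstimulated blank difference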
Kir2-1 sel – mouse Kir2.1 channel activation off-target, confirmation, selectivity assay for KCNQ2 potentiator project, cell-based, HEK293, FluxOR thallium flux. actives 2% (n = 1,200). shares compounds with KCNQ2 enhance. HEK293 Kir2.1, FluxOR thallium flux fluorescence. activity over 3SD threshold, % at 10 µM;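 active = fluorescence ratio rise of at least 3 SD above the vehicle-control mean, seen in both replicates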;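 also: 0% = vehicle mean plus 3 SD and 100% = vehicle minus no-stimulus blank window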
KCNQ2 W236L pot – potentiators of retigabine-insensitive KCNQ2 W236L, mechanism study for KCNQ2 potentiator project, cell-based, rat KCNQ2 W236L, CHO, automated patch clamp; automated patch clamp current; current increase over 3SD of negative controls (%), hits give high values, % at 25 µM; shares compounds with KCNQ2 enhance; actives 10% (n = 940);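 active = current increase at least 3 SD of the untreated controls above them in both duplicate recordings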
* hit, by the source's call; i = inactive; x = no result shown. Rows were chosen to be rich in hits. Some 1.6% of all compounds tested hit in one or more screens of this group.

SMILES	KCNQ2 inh	KCNQ2 enhance	Kir21 confirm	HEK293 ctr	others
NS(=O)(=O)c1ccc(NCc2ccccc2OCc2ccc(F)cc2)cc1	i	6.6*	i	i	CHO-K1 Tl ctr=38*;KCNQ1 sel pot=-16;KCNQ2 pot confirm=2.5*;Kir2-1 sel=-54;KCNQ2 W236L pot=i
CCCCNc1c(C(=O)OCC)c(C)nc2c1cnn2CC	i	x	x	x
CCOC(=O)Cn1cnc(-c2ccc([N+](=O)[O-])cc2)c1	i	x	x	x
C=CCN1C(=O)C2C(C(=O)NC3CCCC3)C3C=CC2(O3)C1C(=O)NC1CCCC1 (configuration not stated)	i	0.66	x	x
COc1ccc(S(=O)(=O)NNC(=O)Nc2ccc(C)cc2C)c(OC)c1	i	x	x	x
Cn1c(NCc2c[nH]c3ccccc23)nc2ccccc21	i	x	x	x
Cc1ccc(NC(=O)C2CC3CCC2C3)c(Br)c1 (configuration not stated)	i	14*	i	i	CHO-K1 Tl ctr=17*;KCNQ1 sel pot=-17;KCNQ2 pot confirm=32*;Kir2-1 sel=-41;KCNQ2 W236L pot=i
COc1ccc(CN2CCC(C(=O)c3ccc(Cl)cc3)CC2)cc1	i	0.34	20%*	i
COc1ccccc1NC(=O)N(Cc1ccco1)Cc1cc2ccc(C)c(C)c2[nH]c1=O	i	x	x	x
Cc1oc2cc3oc(=O)c(CCC(=O)NCCN4CCOCC4)c(C)c3cc2c1C	i	0.47	x	x
CC1CCCCN1S(=O)(=O)Cc1ccccc1Cl (configuration not stated)	i	x	x	x
Cc1ccc(C)c(Cn2c3ccccc3c3cnn(CC(=O)NCc4ccccn4)c(=O)c32)c1	i	1.2	x	x
COc1ccc(Br)cc1S(=O)(=O)N1CC(C)OC(C)C1 (configuration not stated)	i	2.9	56%*	i
COc1ccccc1/C=C(/CC(=O)NCc1ccccc1)c1nc2ccccc2s1	i	x	x	x
O=C(CC12CC3CC(CC(C3)C1)C2)NCC(c1ccc(F)cc1)N1CCOCC1 (configuration not stated)	i	11*	i	i	CHO-K1 Tl ctr=-13;KCNQ1 sel pot=-15;KCNQ2 pot confirm=36*;Kir2-1 sel=-49;KCNQ2 W236L pot=i
CC(C)C(C(=O)NCC1CCCO1)N(CC1CCCO1)C(=O)CNS(=O)(=O)c1ccccc1 (configuration not stated)	i	0.03	x	x
COc1cc(C(=O)N2CCCN(C)CC2)cc(OC)c1C	i	x	x	x
CC1CCN(C(=O)c2cc(Cl)ccc2NC(=O)c2ccco2)CC1	i	0.7	x	x
CCOC(=O)c1c(CSc2ccccc2)oc2cc(Br)c(O)c(CN(C)C)c12	i	0.71	x	x
O=C(Nc1cccc(-n2cnnn2)c1)c1ccc(OC(F)(F)F)cc1	i	2.4	x	x
CCC(C)NCCOCCOc1ccccc1-c1ccccc1 (configuration not stated)	i	x	44%*	i
Cc1ccc(C(C)(C)C)c(OCCCn2ccnc2)c1	i	x	x	x
COC(=O)Cn1ncc(N2CC(C)OC(C)C2)c(Cl)c1=O (configuration not stated)	i	0.69	x	x
O=C(NCc1ccccc1)c1cccc(COc2cc(Cl)ccc2Cl)c1	i	x	x	x
COc1ccc(C(C)NC(=O)CC23CC4CC(CC(C4)C2)C3)cc1 (configuration not stated)	i	5.7*	i	i	CHO-K1 Tl ctr=-11;KCNQ1 sel pot=-10;KCNQ2 pot confirm=-3;Kir2-1 sel=-52;KCNQ2 W236L pot=i
SMILES	KCNQ2 inh	KCNQ2 enhance	Kir21 confirm	HEK293 ctr	others
CCCNc1c(NC(=O)C2CCC(C)CC2)c(=O)oc2ccccc12 (configuration not stated)	i	x	x	x
Cc1ccc(S(=O)(=O)n2nc(-c3ccco3)nc2N)cc1	i	x	x	x
ON/C=N/C(=S)Nc1ncc(C(F)(F)F)cc1Cl	i	11*	i	140%*	CHO-K1 Tl ctr=-1;KCNQ1 sel pot=-13;KCNQ2 pot confirm=41*;Kir2-1 sel=-37;KCNQ2 W236L pot=i
Cc1cc(C(=O)NNC(=O)c2ccc(C(F)(F)F)cc2)no1	i	1.8	x	x
COc1ccccc1NC(=O)c1c(N=Cc2cccc([N+](=O)[O-])c2)cnn1C	i	0.02	x	x
CC1CN(C(=O)CCC(=O)NCCCN2CCN(Cc3ccccc3)CC2)c2cc(Cl)ccc2O1 (configuration not stated)	i	x	61%*	i
CC(C)(CNc1ccc([N+](=O)[O-])cc1Cl)N1CCOCC1	i	0.1	x	x
COc1cccc(NC(=O)CSc2nc3c(sc4ccccc43)c(=O)n2CCN(C)C)c1	i	0.49	x	x
COCCNc1nc(-c2cc(C(=O)Nc3ccccc3)on2)cc(C(C)C)n1	i	x	x	x
C/C(=N/NC(=O)CC1N=C(Cc2ccccc2)NNC1=O)c1cccnc1 (configuration not stated)	i	0.92	x	x
CC(C)(C)NC(=O)c1cnn(-c2ccccc2)c1NC(=O)c1ccccc1	i	x	x	x
CC(C)(C)NC(=O)c1ccc2c(c1)N(CC(=O)N1CCN(c3ccc(F)cc3)CC1)C(=O)C(C)(C)O2	i	x	x	x
COc1ccccc1C(=O)NNC(=O)c1ccc(Cl)cc1	i	0.04	x	x
O=C(Cn1cnc([N+](=O)[O-])n1)c1ccc(O)c(O)c1	i	x	x	x
Oc1ccc(Br)cc1-c1n[nH]c(=S)n1Cc1ccccc1	i	11*	x	x	CHO-K1 Tl ctr=-1;KCNQ1 sel pot=28*;KCNQ2 pot confirm=26*;Kir2-1 sel=-86
Cc1cc(Cl)ccc1OC(C)C(=O)NC(C)C1CCCO1 (configuration not stated)	i	x	56%*	i
COCCn1c(SCC(=O)N2CCCc3ccccc32)nc2c(c1=O)SC(C)C2 (configuration not stated)	i	x	x	x
O=C(CNc1cccc(S(=O)(=O)N2CCCC2)c1)Nc1ccc(F)c(F)c1	i	0.02	x	x
